BAZ2B block: blocks human BAZ2B | Q9UIF8 | AlphaScreen BAZ2B-H3K14Ac peptide displacement | Potency, µM (titrated, usually from 114 µM), for the others: at the highest dose activity change, negative = inhibition, most hits filed as inhibitors | 360,000 compounds, 4.4% hits | AID 504333; note: % is set by controls: 0 for no effect and ±100 for the full control effect; nearly all actives have a fitted effect of over 60% in size
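AlphaScreen luminescence quantifies BAZ2B engagement of H3K14Ac peptide; the protein and biotinylated peptide are both at 50 nM final, buffer PBS pH 7.4 with 0.01% Tween-20, all steps at room temperature.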
G9a inh: inhibitors of human histone lysine methyltransferase G9a; Potency, µM (top dose mostly 102 µM), for the others: at the top dose activity, negative = inhibition, usual class: inhibitors; Q96KQ7; G9a H3K9 monomethylation, AlphaScreen, 2 h; 350,000 compounds, 8.8% hits; note: % is set by controls: 0 for no effect and ±100 for the full control effect; nearly all actives have a fitted effect of over 75% in size
Target sequence (Q96KQ7 913-1193 limits assumed): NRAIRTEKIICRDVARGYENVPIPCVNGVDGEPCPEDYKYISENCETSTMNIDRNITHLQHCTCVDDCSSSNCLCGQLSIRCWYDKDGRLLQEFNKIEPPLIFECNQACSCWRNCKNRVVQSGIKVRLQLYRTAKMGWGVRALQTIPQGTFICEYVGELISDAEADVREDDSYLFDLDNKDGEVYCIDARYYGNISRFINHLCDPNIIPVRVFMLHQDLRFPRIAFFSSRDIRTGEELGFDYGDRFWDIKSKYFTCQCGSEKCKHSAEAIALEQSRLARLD
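Using a bead-based AlphaScreen, monomethylated H3K9 product from 2 h room-temperature reactions (G9a 20 nM, peptide 500 nM, SAM 20 uM) was detected with 0.5 ug/mL rabbit anti-H3K9me1 antibody.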
HP1b chromo inh: HP1-beta chromodomain-methylated histone interaction inhibition. 390,000 compounds, 0.56% hits. Potency, µM (series often up to 114 µM), for the others: at the top dose activity change, negative = inhibition, usual class: inhibitors. AlphaScreen HP1-beta / biotin-H3K9me3 peptide binding. P83916; note: nearly all actives have a fitted effect of over 70% in size
Target sequence (P83916 whole entry, looked up): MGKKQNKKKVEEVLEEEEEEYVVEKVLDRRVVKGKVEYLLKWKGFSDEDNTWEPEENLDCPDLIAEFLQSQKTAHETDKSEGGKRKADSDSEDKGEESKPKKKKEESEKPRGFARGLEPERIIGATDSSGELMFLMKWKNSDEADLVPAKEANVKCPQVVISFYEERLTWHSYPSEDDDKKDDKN
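Compound inhibition of the preformed complex between 50 nM HP1-beta and 50 nM biotinylated H3K9me3 peptide was read by AlphaScreen. Buffer was PBS pH 7.4 with 0.01% Tween-20. Incubations ran 30 min at room temperature, with 10 ug/mL donor/acceptor beads.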
GLS inhibitor: blocks human kidney-isoform glutaminase activity; Potency, µM (top dose mostly 45.5 µM), for the others: at the highest dose activity change, negative = inhibition, actives largely listed as inhibitors; O94925; 410,000 compounds, 0.21% hits; GLS enzymatic activity, qHTS titration; note: % is set by controls: 0 for no effect and ±100 for the full control effect
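Compounds were pin-transferred onto hKGA, after which L-glutamine (1 mM solution) and a detection mix of glutamate oxidase, HRP and Amplex Red were added. Initial and 30 min RT fluorescence reads were collected.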
JMJD2A Tudor: inhibitors of human JMJD2A Tudor domain | O75164 | AlphaScreen JMJD2A-Tudor / H3K4me3 peptide binding | Potency, µM (doses to about 114 µM), inactives show at the highest dose activity change, negative = inhibition, hits mostly inhibitors | 390,000 compounds, 4.4% hits; note: % is set by controls: 0 for no effect and ±100 for the full control effect; nearly all actives have a fitted effect of over 50% in size
Starred values were filed as active, the others as inactive; ? = inconclusive; . = not tested or not shown; ! = not active in a repeat; [ ] = remark or other dose. Compounds with a hit are over-represented: about 10% of the library has one in this group of screens. Calls come from the whole dose curve; as a rule, active = well fitted curve in the direction sought with a large enough effect; inconclusive = small, poorly fitted or top-dose-only effect, or another doubt; inactive = no such curve, though single readings can be large; an effect the other way counts as inactive or inconclusive. Potency is the fitted concentration of half-maximal effect.

SMILES	BAZ2B block	G9a inh	HP1b chromo inh	GLS inhibitor	JMJD2A Tudor
CCc1ccc(N2C(=O)NC(=O)C(Cc3ccc(OC)cc3OC)C2=O)cc1 (centres undefined)	-20%	?	40%	51%	-10%
Cc1cc(C=C2C(=O)N(C)C(=O)N(C)C2=O)c(C)n1-c1ccccc1	-8%	7.9µM*	65%	-3%	-5%
CCCOC(=O)Cc1ccc(OCC(=O)N(CC)CC)c(OC)c1	.	.	.	-3%	.
COc1ccc(/C=C2/C(=O)NC(=O)N(Cc3ccco3)C2=O)cc1	32µM*	10µM*	.	.	.
O=[N+]([O-])c1cc(-n2cnnn2)c(O)c([N+](=O)[O-])c1	-19%	50µM*	50%	1%	-12%[11.4 µM]
C/C(=C\c1ccc(N(C)C)cc1)[N+](=O)[O-]	-32%	?	-4%	-2%	-25%
Cc1c(C(=O)Nc2ccccc2)cc(-c2ccccc2)n1CCCN1CCOCC1	?	?	-17%	-12%	-28%
Nc1ccccc1	.	.	.	-1%	.
CN(C)/C=C1/C(=O)NC(=O)N(CCNc2ncc(C(F)(F)F)cc2Cl)C1=O	?	45µM*	-10%	24%	-28%
CC1(C)C2CC=C(CN3CCC(O)CC3)C1C2 (centres undefined)	?	?	-21%	1%	3.5µM*
O=C(O)CCC(=O)NCCC1=c2ccccc2=N/C1=C\c1c(O)n(Cc2ccc(F)cc2)c(=S)[nH]c1=O	32µM*	.	32µM*	?	32µM*
CCC(=NCCCN(CC)CC)c1c(O)n(C2CCCCC2)c(=O)[nH]c1=O	-4%	56µM*	32%	-6%	-5%
CCCCOC(=O)C1=C(N)OC2=C(C(=O)CC(C)(C)C2)[C@]12C(=O)N(C)c1ccccc12	-1%	-3%[12.7 µM]	16%	-1%	9%
COc1cccc(CNC(=O)CSc2ccc(-c3ccco3)nn2)c1	?	28µM*	21%	-8%	-23%
COc1ccc(C)cc1NC(=O)CN1CCN(CC(=O)Nc2ccccc2F)CC1	-2%	40µM*!	52%	0%	9%
C=CCn1c(O)c(C(CC)=NCC2CCCO2)c(=O)[nH]c1=O (centres undefined)	2%	.	8%	3%	-1%
CN1C(=O)C(c2ccc([N+](=O)[O-])cc2[N+](=O)[O-])C(=O)N(C)C1=O	50µM*	8%[2.33 µM]	18%	1%	?
CCN1/C(=C/C=C/C2=[N+](CC)c3ccccc3C2(C)C)C(C)(C)c2ccccc21	.	.	.	-16%	.
COC(=O)C1=C(c2ccc(S(C)(=O)=O)cc2)C[C@@H]2CC[C@H]1N2C(=O)NCCS(C)=O (some centres undefined)	.	.	6%	3%	-20%
CC(=O)Nc1ccc(OCCF)cc1	-13%	4%	-3%	7%	-6%
O=P(O)(O)c1ccccc1OCCOCCOCCOCCOc1ccccc1P(=O)(O)O	-34%	10µM*	47%	4%	-8%
COc1ccc(CC(=O)N(CCN(C)C)CC2CCCN(Cc3ccccc3F)C2)cc1 (centres undefined)	20%	.	28%	2%	-16%
CCOP(=O)(OCC)C(NC(=O)c1cccc(C)c1)C(Cl)(Cl)Cl (centres undefined)	7%	.	34%	-4%	-10%
CC[C@H](C)/C=C(C)/C=C/C1=CC2=C(Cl)C(=O)[C@@](C)(OC(C)=O)C(=O)C2=CO1	.	.	50µM*	-1%	56µM*
COc1cccc(-c2nn(Cc3ccccc3)cc2C(=O)O)c1	-3%	3%	49%	1%	7%
SMILES	BAZ2B block	G9a inh	HP1b chromo inh	GLS inhibitor	JMJD2A Tudor
c1cncc(C2CCCCN2)c1 (centres undefined)	-1%	-1%	25%	1%	-9%
CCC(=O)Nc1ccc(N2CCN(CC)CC2)c(Cl)c1	?	79µM*	5%	7%	-17%
NNS(=O)(=O)c1ccc(Sc2ccccn2)c([N+](=O)[O-])c1	-14%	40µM*	31%	13%	-20%
c1ccc(C2(N3CCCC3)CCCCC2)cc1	.	?	.	-21%	.
COc1ccc(N2CCN(CCCNC(=O)c3cnn(-c4ccc(F)cc4)c3-n3cccc3)CC2)cc1	?	13µM*	-11%	15%	45µM*
COC1/C=C/C=C(\C)Cc2cc(O)c(Cl)c(c2)N(C)C(=O)CC(OC(=O)C(C)C)C2(C)OC2C(C)C2CC1(O)NC(=O)O2 (centres undefined)	.	.	29%	4%	-15%
CN(C)c1c([N+](=O)[O-])cc(N2C(=O)C=CC2=O)cc1[N+](=O)[O-]	.	.	14µM*	?	8.9µM*
Nc1nc2ccc(Cl)cc2c2nc(-c3ccco3)nn12	-4%	2.5µM*!	.	.	.
COc1ccc(CC2C(=O)N(c3ccccc3)C(=O)N(c3ccccc3)C2=O)c(OC)c1	-5%	45µM*	30%	20%	-19%
CN1C(=O)C(C2c3ccccc3C(=O)N2Cc2ccc([N+](=O)[O-])cc2)C(=O)N(C)C1=O (centres undefined)	-11%	.	56%	-9%	-25%
CCCc1[nH]nc2c1C1(C(=O)N(CC(N)=O)c3ccccc31)C(C(=O)OC)=C(N)O2 (centres undefined)	-23%	-14%	54%	5%	20%
CCCCNC(=O)Oc1cc(CCl)on1	-19%	?	.	.	.
Cc1cccc(-n2c(O)c(/C=N/NC(=O)c3ccncc3)c(=O)[nH]c2=O)c1	?	37%[12.7 µM]	35%	-4%	79µM*
CCN1CCc2ccccc2C1	-8%	?	38%	-3%	-13%[11.4 µM]
Cc1ccccc1N1C(=O)NC(=O)/C(=C\c2cnn(-c3ccccc3)c2)C1=O	6%	?	34%	?	-29%
CCCCC(=O)N/N=C/c1c(O)n(CCc2ccccc2)c(=O)[nH]c1=O	?	7%[12.7 µM]	14%	0%	79µM*
O=C(N/N=C/c1c(O)n(CCC2=CCCCC2)c(=S)[nH]c1=O)c1ccccc1	-5%	?	17%	26%	?
Cc1sc2nc(COC(=O)Cc3ccccc3)[nH]c(=O)c2c1C	-4%	-12%	11%	-3%	-12%
CC(N=Cc1c(O)[nH]c(=O)[nH]c1=O)c1ccccc1 (centres undefined)	-1%	5.6µM*	9%	2%	-18%
Cc1cc(OCC(=O)NCC(O)c2ccccc2)c2c3c(c(=O)oc2c1)CCC3 (centres undefined)	-5%	3%[0.0925 µM]	19%	2%	-28%
CC1CCN(C(=O)N2c3ccccc3Sc3ccccc32)CC1	11%	7%	49%	5%	6%
CN1CC[C@@]2(C)c3cc(OC(=O)Nc4ccccc4)ccc3N(C)[C@@H]12	.	16µM*	.	.	.
CN(CCc1ccccn1)Cc1ccc(Cl)cc1	45µM*	10µM*	?	6%	6.3µM*
O=c1[nH]c(=S)n(C2CC2)c(O)c1C=NCc1cccnc1	-4%	?	29%	-13%	28µM*

High-throughput results (PubChem)
